# The source made the active and inactive calls. The call rests on the fitted dose curve; in most records, active means well fitted curve in the direction sought with a large enough effect in the repeat runs; inconclusive means weak or mixed curves; inactive means flat fitted curve, though single readings scatter.
# Assay: qHTS assay to test for compound auto fluorescence at 590 nm (red) in HEK293 cell free culture (AID 720683)
# Conditions: cell-free medium autofluorescence, Ex540/Em590 red; series mostly up to 91.3 µM
# Excerpt: U.S. Tox21 Program National Center for Advancing Translational Sciences [NCATS] NIH Chemical Genomics Center [NCGC] U.S. Environmental Protection Agency [EPA] National Institutes of Environmental Health Sciences [NIEHS] National Toxicology Program [NTP] U.S. Food and Drug Administration [FDA] Tox21 Assay Overview: Compound auto fluorescence often interferes with screening of the compound library against various biological targets and signaling pathways. Some of these compounds may have fluorophoric properties. Such properties may interfere with the assay outputs resulting in false positives and/or negatives. To decrease such complications and ensure the compound activities are relevant in terms of biological response, the Tox21 10K compound library was screened for auto fluorescence. From the fluorophores used as reporter signals in our screening assays, the auto fluorescence equivalencies of compounds against three fluorophores have been evaluated: Triamterene, Fluorescein and Rose Bengal sodium for blue, green and red fluorescence, respectively. The fluorescence intensities were measured using Excitation/Emission wavelengths at 405/460nm, 485/535nm and 540/590nm for blue, green and red labels, respectively. This assay includes the red fluorescence data.
# Tox21 Assay Protocol Summary: 5 uL of culture medium (DMEM containing 10% FBS) per well was dispensed into black wall/clear bottom 1536-well plates using a Multidrop Combi Dispenser (ThermoFisher Scientific, Waltham, MA). After 23 nL compound or DMSO vehicle was transferred into assay plate by a pintool work station (Kalypsys, San Diego, CA), fluorescence intensities in the assay plates were measured by an Envision (PerkinElmer, Shelton, CT) plate reader using three labels for measuring blue, green and red fluorescence at […] 460, 535 and 590nm respectively.
# On the % scale 0 is the no-effect control and ±100 the full control effect.
SMILES,outcome,"fluorescence, % of fluorescent control"
CCOc1ccccc1N,inactive,–
CCNCCO,inactive,–
COc1cc(C)ccc1C(C)C,inactive,–
Nc1ccc(Oc2ccc(N)c(N)c2)cc1,inactive,–
COc1cc(N)c(Cl)cc1C(=O)NC1CCN(Cc2ccccc2)CC1,–,0.0929% [at 18.6 µM] (inactive)
CCOc1ccc2nc(N)sc2c1,inactive,–
C=CCCCCCCCCO,inactive,–
O=C(O[C@@H](C(=O)O)[C@@H](OC(=O)c1ccccc1)C(=O)O)c1ccccc1,inactive,–
CCCCC(CC)COC(=O)COc1cc(Cl)c(Cl)cc1Cl (stereo not given),inactive,–
CCCCCOc1ccc(C2SC(=O)NC2=O)cc1OCC (stereo not given),inactive,–
C[C@@H](N)C(=O)O,inactive,–
O=c1[nH]cnc2c1ncn2[C@@H]1O[C@H](CO)[C@@H](O)[C@H]1O,inactive,–
CC(C)c1ccccc1,inactive,–
CN(C)C(=O)NC1(c2ccccc2)CCN(CCC[C@]2(c3ccc(Cl)c(Cl)c3)CCCN(C(=O)c3ccccc3)C2)CC1,–,-0.159% [at 18.6 µM] (inactive)
N#Cc1ccc(C(c2ccc(C#N)cc2)n2cncn2)cc1,inactive,–
CCN1CC(CCN2CCOCC2)C(c2ccccc2)(c2ccccc2)C1=O (stereo not given),inactive,–
CC(C)Nc1nc(N)nc(Cl)n1,inactive,–
Cc1c(N)cccc1N,inactive,–
Cn1cnc2c(F)c(Nc3ccc(Br)cc3Cl)c(C(=O)NOCCO)cc21,inactive,–
O=C(O)[C@@H]1CSCN1,inactive,–

SMILES,outcome,"fluorescence, % of fluorescent control"
CCCCN1C[C@H](O)[C@@H](O)[C@H](O)[C@H]1CO,inactive,–
CCOC(=O)C(Br)c1ccccc1 (stereo not given),inactive,–
CC(C)(C)c1ccc(OC(=O)c2ccccc2O)cc1,inactive,–
NC1=NCC2c3ccccc3Cc3ccccc3N12 (stereo not given),inactive,–
C[C@@H]1CN(c2c(F)c(N)c3c(=O)c(C(=O)O)cn(C4CC4)c3c2F)C[C@H](C)N1,inactive,–
Clc1cccc(-c2cc(Cl)cc(Cl)c2)c1,inactive,–
OCCN(CCO)CCN(CCO)CCO,inactive,–
CN1CCN(C2=Nc3cc(F)ccc3Cc3ccccc32)CC1,inactive,–
CC(=O)N(CC(O)CN(C(C)=O)c1c(I)c(C(=O)NCC(O)CO)c(I)c(C(=O)NCC(O)CO)c1I)c1c(I)c(C(=O)NCC(O)CO)c(I)c(C(=O)NCC(O)CO)c1I (stereo not given),–,-0.132% [at 18.6 µM] (inactive)
CCCCCCOc1ccc(N)cc1,inactive,–
CCN(CC)CCOc1ccc(Cc2ccccc2)cc1,inactive,–
O=C1CCCCC1C1CCCCC1 (stereo not given),inactive,–
FC(F)(F)C(F)(F)C(F)(F)C(F)(F)C(F)(F)C(F)(F)C(F)(F)C(F)(F)Br,inactive,–
CN(CC1(C)CCCO1)S(=O)(=O)c1ccc(Cl)c(S(N)(=O)=O)c1 (stereo not given),inactive,–
COC(=O)N[C@H](C(=O)N[C@@H](Cc1ccccc1)[C@@H](O)CN(Cc1ccc(-c2ccccn2)cc1)NC(=O)[C@@H](NC(=O)OC)C(C)(C)C)C(C)(C)C,inactive,–
CO[Si](C)(C)OC,inactive,–
CCCc1c2oc(C(=O)O)cc(=O)c2cc2c(=O)cc(C(=O)O)n(CC)c12,inactive,–
O=C(O)CN(CCN(CC(=O)O)CC(=O)O)CCN(CC(=O)O)CC(=O)O,inactive,–
CC(C)C(=O)OC/C=C/c1ccccc1,inactive,–
C1CSCCS1,inactive,–
